Laboratory results published in PubChem BioAssay (NCI).
About 79,000 compounds went through this panel and 15% of them were active in at least one assay; those are over-represented in the sample as a whole. The source made the active and inactive calls. Cut-off read from the data, not from the text of the source: active = growth inhibition above about 70%; inactive = the rest.

Key:
[1] = NCI Yeast Anticancer Drug Screen. Data for the rad52 strain (AID 147);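 note: 0% = growth of vehicle-treated control cultures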; conditions: S. cerevisiae rad52 mutant growth inhibition, hits give high values
How it was run: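 Growth of repair-deficient yeast cells was compared between compound-treated and vehicle-treated cultures to give percent inhibition.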

[2] = NCI Yeast Anticancer Drug Screen. Data for the wt1 strain (AID 149);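 note: 0% = growth of vehicle-treated wt1 cultures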; conditions: S. cerevisiae wt1 strain (SPY 50644) growth inhibition, hits give high values
How it was run: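 Vehicle-normalised growth inhibition; strain wt1; compound exposure.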

[3] = NCI Yeast Anticancer Drug Screen. Data for the rad50EPP+ strain (AID 151);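 note: 0% = growth of vehicle-treated control cultures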; conditions: S. cerevisiae rad50 mutant strain, hits give high values
How it was run: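 Measured: growth inhibition of rad50EPP+ yeast. Reference: vehicle-treated controls. Screen uses strains with defined genetic alterations in DNA damage repair or cell cycle control.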

[4] = NCI Yeast Anticancer Drug Screen. Data for the mgt1 strain (AID 153); conditions: S. cerevisiae mgt1 mutant growth inhibition, hits give high values
How it was run: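 Compounds were applied to mgt1 mutant yeast, and growth was then compared against vehicle-treated control cultures to give percent inhibition.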

[5] = NCI Yeast Anticancer Drug Screen. Data for the rad50 strain (AID 155);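 note: 0% = growth of vehicle-only cultures of the same strain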; conditions: S. cerevisiae rad50 strain growth inhibition, hits give high values
How it was run: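 A DNA repair-deficient yeast mutant serves as the test organism; compound-induced growth inhibition is calculated against vehicle-treated cells.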

[6] = NCI Yeast Anticancer Drug Screen. Data for the mec2-1 strain (AID 157); conditions: S. cerevisiae mec2-1 strain, hits give high values
How it was run: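 Compounds were applied to mec2-1 yeast cells. Their growth was then compared with that of vehicle-treated cultures to give growth inhibition.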

[7] = NCI Yeast Anticancer Drug Screen. Data for the rad14 strain (AID 159);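 note: 0% = growth of vehicle-treated control cultures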; conditions: S. cerevisiae rad14 strain growth inhibition, hits give high values
How it was run: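 Vehicle-treated cultures served as the baseline for growth inhibition of a DNA repair-mutant yeast strain exposed to each compound.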

[8] = NCI Yeast Anticancer Drug Screen. Data for the sgs1 mgt1 strain (AID 161);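 note: 0% = growth of cultures given vehicle only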; conditions: S. cerevisiae sgs1 mgt1 strain, hits give high values
How it was run: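 Compounds are added to genetically altered yeast, and growth is compared with cultures given vehicle alone to give percent inhibition.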

[9] = NCI Yeast Anticancer Drug Screen. Data for the CLN2oe strain (AID 163);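 note: 0% = growth of vehicle-only control cultures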; conditions: S. cerevisiae CLN2oe strain, hits give high values
How it was run: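 Cells of an engineered yeast line with disturbed cell-cycle regulation are treated with compound. Inhibition of growth is then calculated relative to the vehicle-treated reference.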

[10] = NCI Yeast Anticancer Drug Screen. Data for the cln2 rad14 strain (AID 165);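 note: 0% = growth equal to vehicle treated cultures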; conditions: S. cerevisiae cln2 rad14 strain, hits give high values
How it was run: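 Strain: cln2 rad14 yeast, altered in cell cycle control and DNA damage repair. Read-out: growth inhibition vs vehicle.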

[11] = NCI Yeast Anticancer Drug Screen. Data for the bub3 strain (AID 167); conditions: S. cerevisiae bub3 mutant strain, hits give high values
How it was run: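 Inhibition values come from growth of compound-treated mutant yeast normalised to vehicle-treated controls.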

[12] = NCI Yeast Anticancer Drug Screen. Data for the wt2 strain (AID 169);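 note: 0% = growth of vehicle-treated yeast cultures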; conditions: S. cerevisiae wt2 strain growth inhibition, hits give high values
How it was run: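 Growth of compound-treated yeast is measured and expressed as inhibition relative to vehicle-only controls.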

[13] = NCI Yeast Anticancer Drug Screen. Data for the sgs1 strain (AID 173);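 note: 0% = growth of vehicle-only control cultures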; conditions: S. cerevisiae sgs1 mutant, hits give high values
How it was run: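 Strain with an altered DNA repair or cell cycle pathway exposed to compound. Growth then measured. Value = inhibition versus vehicle control.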

[14] = NCI Yeast Anticancer Drug Screen. Data for the mlh1 rad18 strain (AID 175); conditions: S. cerevisiae mlh1 rad18 strain growth inhibition, hits give high values
How it was run: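 A repair-deficient yeast strain is exposed to test compound, and growth is scored relative to vehicle-treated controls.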

[15] = NCI Yeast Anticancer Drug Screen. Data for the rad18 strain (AID 177); conditions: S. cerevisiae rad18 mutant growth inhibition, hits give high values
How it was run: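 DNA-repair-defective yeast; compound treatment; growth inhibition scored against vehicle.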

[16] = at 5.0 µM (retest, dose inferred, filed as 0.5)
[17] = at 50.0 µM (retest, dose inferred, filed as 5.0)

Measured: growth inhibition

CCC(C)COC(=O)c1ccc(N=Cc2ccc(C=Nc3ccc(C(=O)OCC(C)CC)cc3)cc2)cc1 (stereo not drawn)
inactive: [1]; at 1.2 µM -2% | [1]; at 3.7 µM -3% | [1]; at 11.0 µM 6% | [1]; at 33.0 µM 4% | [1]; at 100.0 µM 13% | [2]; at 1.2 µM -1% | [2]; at 3.7 µM -4% | [2]; at 11.0 µM -2% | [2]; at 33.0 µM -1% | [2]; at 100.0 µM 3% | [3]; at 1.2 µM 5% | [3]; at 3.7 µM 5% | [3]; at 11.0 µM 16% | [3]; at 33.0 µM 32% | [3]; at 100.0 µM 49% | [4]; at 1.2 µM 1% | [4]; at 3.7 µM 1% | [4]; at 11.0 µM -4% | [4]; at 33.0 µM -6% | [4]; at 100.0 µM 6% | [5]; at 1.2 µM -2% | [5]; at 3.7 µM -9% | [5]; at 11.0 µM -2% | [5]; at 33.0 µM 3% | [5]; at 50.0 µM 28.8% | [5]; at 100.0 µM 21% | [6]; at 1.2 µM -3% | [6]; at 3.7 µM -2% | [6]; [16] 13% | [6]; at 11.0 µM 3% | [6]; at 33.0 µM 4% | [6]; [17] 13% | [6]; at 50.0 µM 49.6% | [6]; at 100.0 µM 8% | [7]; at 1.2 µM -1% | [7]; at 3.7 µM 1% | [7]; at 11.0 µM 4% | [7]; at 33.0 µM 2% | [7]; at 100.0 µM 11% | [9]; at 1.2 µM 0% | [9]; at 3.7 µM 0% | [9]; at 11.0 µM 6% | [9]; at 33.0 µM -1% | [9]; at 100.0 µM 0% | [10]; [16] 12% | [10]; [17] 12% | [10]; at 50.0 µM 41% | [11]; at 1.2 µM 7% | [11]; at 3.7 µM 3% | [11]; [16] 3% | [11]; at 11.0 µM 6% | [11]; at 33.0 µM 10% | [11]; [17] 3% | [11]; at 50.0 µM 62.1% | [11]; at 100.0 µM 10% | [12]; at 1.2 µM 0% | [12]; at 3.7 µM -2% | [12]; at 11.0 µM 0% | [12]; at 33.0 µM 2% | [12]; at 100.0 µM 5% | [13]; at 1.2 µM -2% | [13]; at 3.7 µM -2% | [13]; at 11.0 µM 2% | [13]; at 33.0 µM 7% | [13]; at 100.0 µM 11% | [14]; [16] 50% | [14]; [17] 50% | [14]; at 50.0 µM 57.1% | [15]; at 1.2 µM -1% | [15]; at 3.7 µM -3% | [15]; at 11.0 µM 3% | [15]; at 33.0 µM 13% | [15]; at 100.0 µM 22%
active: [5]; [16] 96% | [5]; [17] 96% | [8]; [16] 98% | [8]; [17] 98% | [8]; at 50.0 µM 70.3%
